Experimental data reported in PubChem BioAssay AID1159580 (chemical genetic matrix, 2015).
Several values for one entry are separate records, joined by “and”; a condition that tells them apart may be missing. Identical values can stand only once. Among all 5,500 compounds or so, about 2,000 (36%) were called active. Inconclusive results (about 18%) are left out. No stated cut-off is given here; in the data, active means normalized growth mostly below about 0.91 (no sharp cut-off); inconclusive means no clear call, values can overlap the other calls; inactive means mostly above about 0.92. The list shows a part of the results.

Experiment: chemical genetic growth profiling, strain panel (AID 1159580);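 further: tested at 20 µM; growth read once vehicle control cultures reached saturation at 30 °C; 1 = growth at the plate median or of vehicle wells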
Settings: S. cerevisiae deletion strains, growth OD

Measured: normalized growth

CCOC(=O)c1c(C)cc(O)cc1O
active: locus YAL030W, strain snc1, stronger effect = lower value 0.928 | locus YBR009C, strain hhf1, stronger effect = lower value 0.896 | locus YBR231C, strain swc5, stronger effect = lower value 0.897 | locus YCL011C, strain gbp2, stronger effect = lower value 0.891 | locus YDL134C, strain PPH21, stronger effect = lower value 0.874 | locus YDL185W, strain tfp1, stronger effect = lower value 0.896 | locus YDL192W, strain arf1, stronger effect = lower value 0.896 | locus YDR001C, strain nth1, stronger effect = lower value 0.909 | locus YDR101C, strain arx1, stronger effect = lower value 0.915 | locus YDR318W, strain mcm21, stronger effect = lower value 0.893 | locus YDR388W, stronger effect = lower value 0.916 | locus YDR502C, strain sam2, stronger effect = lower value 0.844 | locus YER015W, strain faa2, stronger effect = lower value 0.924 | locus YER110C, stronger effect = lower value 0.882 | locus YER155C, strain BEM2 (second series), stronger effect = lower value 0.857 | locus YGL078C, strain dbp3, stronger effect = lower value 0.912 | locus YGL086W, strain mad1, stronger effect = lower value 0.883 | locus YGL240W, strain doc1, stronger effect = lower value 0.887 | locus YGL248W, strain PDE1, stronger effect = lower value 0.877 | locus YGR135W, strain pre9, stronger effect = lower value 0.823 | locus YHR027C, strain rpn1, stronger effect = lower value 0.917 | locus YHR079C, strain IRE1 (second series), stronger effect = lower value 0.919 | locus YHR094C, strain hxt1, stronger effect = lower value 0.919 | locus YHR142W, strain chs7, stronger effect = lower value 0.866 | locus YHR200W, strain rpn10, stronger effect = lower value 0.864 | locus YIR030C, strain dcg1, stronger effect = lower value 0.913 | locus YJL095W, strain BCK1 (second series), stronger effect = lower value 0.917 | locus YJL164C, strain tpk1, stronger effect = lower value 0.903 | locus YJL168C, strain set2, stronger effect = lower value 0.931 | locus YKL068W, stronger effect = lower value 0.928 | locus YKL085W, strain MDH1 (second series), stronger effect = lower value 0.912 | locus YKL085W, strain MDH1, stronger effect = lower value 0.912 | locus YKR001C, strain vps1, stronger effect = lower value 0.732 | locus YLL041C, strain sdh2, stronger effect = lower value 0.917 | locus YLR039C, strain RIC1, stronger effect = lower value 0.604 | locus YLR258W, strain gsy2, stronger effect = lower value 0.906 | locus YLR262C, strain YPT6, stronger effect = lower value 0.556 | locus YLR330W, strain CHS5, stronger effect = lower value 0.876 | locus YLR370C, strain arc18, stronger effect = lower value 0.895 | locus YLR371W, strain rom2, stronger effect = lower value 0.767 | locus YLR418C, strain cdc73, stronger effect = lower value 0.758 | locus YML016C, strain PPZ1, stronger effect = lower value 0.888 | locus YML032C, strain rad52, stronger effect = lower value 0.897 | locus YML124C, strain tub3, stronger effect = lower value 0.911 | locus YMR078C, strain ctf18, stronger effect = lower value 0.881 | locus YMR223W, strain ubp8, stronger effect = lower value 0.898 | locus YNL233W, strain BNI4, stronger effect = lower value 0.788 | locus YNL248C, strain rpa49, stronger effect = lower value 0.872 | locus YNL250W, strain rad50, stronger effect = lower value 0.862 | locus YNL271C, strain bni1, stronger effect = lower value 0.906 | locus YNL307C, strain MCK1, stronger effect = lower value 0.846 | locus YOL147C, strain pex11, stronger effect = lower value 0.912 | locus YOR001W, strain rrp6, stronger effect = lower value 0.89 | locus YOR069W, strain VPS5, stronger effect = lower value 0.924 | locus YOR106W, strain vam3, stronger effect = lower value 0.855 | locus YOR144C, strain elg1, stronger effect = lower value 0.913 | locus YOR265W, strain rbl2, stronger effect = lower value 0.913 | locus YOR270C, strain vph1, stronger effect = lower value 0.721 | locus YOR316C, strain cot1, stronger effect = lower value 0.917 | locus YPL078C, strain atp4, stronger effect = lower value 0.887 | locus YPR119W, strain clb2, stronger effect = lower value 0.904 | locus YPR141C, strain kar3, stronger effect = lower value 0.901 | locus YPR163C, strain tif3, stronger effect = lower value 0.908 | locus YPR167C, strain met16, stronger effect = lower value 0.891 | strain wtn01, stronger effect = lower value 0.892
0.787 (active) and 0.917 (inactive): locus YJL095W, strain BCK1, stronger effect = lower value
inactive: locus YAL021C, strain ccr4, stronger effect = lower value 0.924 | locus YAL026C, strain drs2, stronger effect = lower value 0.946 | locus YBL061C, strain skt5, stronger effect = lower value 0.94 | locus YBR021W, strain FUR4, stronger effect = lower value 1.01 | locus YBR023C, strain chs3, stronger effect = lower value 0.922 | locus YBR171W, strain sec66, stronger effect = lower value 0.904 | locus YBR229C, strain ROT2, stronger effect = lower value 0.941 | locus YBR279W, strain paf1, stronger effect = lower value 0.947 | locus YCL016C, strain dcc1, stronger effect = lower value 0.921 | locus YCL029C, strain bik1, stronger effect = lower value 0.92 | locus YCL069W, strain vba3, stronger effect = lower value 0.939 | locus YCR088W, strain abp1, stronger effect = lower value 0.934 | locus YDL005C, strain med2, stronger effect = lower value 0.921 | locus YDL035C, strain GPR1, stronger effect = lower value 0.973 | locus YDL040C, strain nat1, stronger effect = lower value 0.94 | locus YDL074C, strain BRE1, stronger effect = lower value 0.923 | locus YDL101C, strain DUN1, stronger effect = lower value 0.917 | locus YDR069C, strain doa4, stronger effect = lower value 0.916 | locus YDR137W, strain rgp1, stronger effect = lower value 0.905 | locus YDR159W, strain sac3, stronger effect = lower value 0.887 | locus YDR162C, strain NBP2, stronger effect = lower value 0.87 | locus YDR195W, strain ref2 0.981 | locus YDR297W, strain sur2, stronger effect = lower value 0.93 | locus YDR334W, strain swr1, stronger effect = lower value 0.922 | locus YDR335W, strain msn5, stronger effect = lower value 0.935 | locus YDR392W, strain spt3, stronger effect = lower value 0.831 | locus YEL003W, strain gim4, stronger effect = lower value 0.947 | locus YEL037C, strain rad23, stronger effect = lower value 0.937 | locus YEL061C, strain CIN8 (second series), stronger effect = lower value 0.937 | locus YER016W, strain bim1, stronger effect = lower value 0.946 | locus YER111C, strain swi4, stronger effect = lower value 0.937 | locus YER155C, strain BEM2, stronger effect = lower value 0.927 | locus YER167W, strain BCK2, stronger effect = lower value 0.941 | locus YFR010W, strain ubp6, stronger effect = lower value 0.92 | locus YGL167C, strain pmr1, stronger effect = lower value 0.922 | locus YGL173C, strain kem1, stronger effect = lower value 0.928 | locus YGL227W, strain vid30, stronger effect = lower value 0.937 | locus YGL253W, strain hxk2, stronger effect = lower value 0.918 | locus YGR252W, strain gcn5, stronger effect = lower value 0.937 | locus YHR013C, strain ard1, stronger effect = lower value 0.941 | locus YHR030C, strain SLT2, stronger effect = lower value 0.93 | locus YHR079C, strain IRE1, stronger effect = lower value 0.918 | locus YHR129C, strain ARP1, stronger effect = lower value 0.924 | locus YIL066C, strain RNR3, stronger effect = lower value 0.951 | locus YIL073C, strain SPO22, stronger effect = lower value 0.888 | locus YIL125W, strain kgd1, stronger effect = lower value 0.945 | locus YJL092W, strain hpr5, stronger effect = lower value 0.923 | locus YJL115W, strain asf1, stronger effect = lower value 0.939 | locus YJL129C, strain trk1, stronger effect = lower value 0.929 | locus YJL134W, strain LCB3, stronger effect = lower value 0.931 | locus YJL154C, strain vps35, stronger effect = lower value 0.922 | locus YJL166W, strain qcr8, stronger effect = lower value 0.908 | locus YJL187C, strain SWE1 (second series), stronger effect = lower value 0.878 | locus YJL187C, strain SWE1, stronger effect = lower value 0.931 | locus YJR043C, strain POL32, stronger effect = lower value 0.965 | locus YJR066W, strain TOR1, stronger effect = lower value 0.853 | locus YKL009W, strain mrt4, stronger effect = lower value 0.924 | locus YKL160W, strain elf1, stronger effect = lower value 0.911 | locus YKR026C, strain gcn3, stronger effect = lower value 0.929 | locus YKR091W, strain srl3, stronger effect = lower value 0.942 | locus YLL001W, strain dnm1, stronger effect = lower value 0.919 | locus YLL026W, stronger effect = lower value 0.935 | locus YLR027C, strain aat2, stronger effect = lower value 0.93 | locus YLR058C, strain SHM2, stronger effect = lower value 0.906 | locus YLR102C, strain apc9, stronger effect = lower value 0.941 | locus YLR113W, strain HOG1, stronger effect = lower value 0.925 | locus YLR221C, strain rsa3, stronger effect = lower value 0.931 | locus YLR262C, strain YPT6 (second series), stronger effect = lower value 0.857 | locus YLR268W, strain sec22, stronger effect = lower value 0.964 | locus YLR320W, strain mms22, stronger effect = lower value 0.916 | locus YLR342W, strain FKS1, stronger effect = lower value 0.941 | locus YLR357W, strain rsc2, stronger effect = lower value 0.909 | locus YLR384C, strain iki3, stronger effect = lower value 0.937 | locus YML120C, strain ndi1, stronger effect = lower value 0.926 | locus YMR058W, strain fet3, stronger effect = lower value 0.914 | locus YMR125W, strain sto1, stronger effect = lower value 0.907 | locus YMR129W, stronger effect = lower value 0.949 | locus YMR205C, strain PFK2, stronger effect = lower value 0.91 | locus YMR231W, strain pep5, stronger effect = lower value 0.984 | locus YMR307W, strain GAS1, stronger effect = lower value 1.06 | locus YNL067W, strain RPL9B, stronger effect = lower value 0.899 | locus YNL071W, strain lat1, stronger effect = lower value 0.926 | locus YNL128W, strain TEP1, stronger effect = lower value 0.933 | locus YNL153C, strain GIM3, stronger effect = lower value 0.9 | locus YNL183C, strain NPR1, stronger effect = lower value 0.869 | locus YNL209W, strain ssb2, stronger effect = lower value 0.97 | locus YNL298W, strain CLA4, stronger effect = lower value 0.953 | locus YNL322C, strain KRE1 (second series), stronger effect = lower value 0.935 | locus YNR049C, strain mso1, stronger effect = lower value 0.92 | locus YNR052C, strain pop2, stronger effect = lower value 0.949 | locus YOL006C, strain TOP1, stronger effect = lower value 0.578 | locus YOL012C, strain htz1 1.06 | locus YOR061W, strain CKA2, stronger effect = lower value 0.957 | locus YOR070C, strain gyp1, stronger effect = lower value 0.951 | locus YOR080W, strain dia2, stronger effect = lower value 0.942 | locus YOR083W, strain WHI5, stronger effect = lower value 0.89 | locus YOR136W, strain idh2, stronger effect = lower value 0.928 | locus YOR184W, strain ser1, stronger effect = lower value 0.915 | locus YOR231W, strain MKK1, stronger effect = lower value 0.905 | locus YOR290C, strain snf2, stronger effect = lower value 0.88 | locus YPL051W, strain arl3, stronger effect = lower value 0.956 | locus YPL055C, strain LGE1, stronger effect = lower value 0.922 | locus YPL106C, strain sse1, stronger effect = lower value 0.88 | locus YPL240C, strain hsp82, stronger effect = lower value 0.952 | locus YPL256C, strain CLN2, stronger effect = lower value 0.839
